This note sets out measurements from PubChem BioAssay AID588852 (The Scripps Research Institute Molecular Screening Center, 2011).

Hit rate of the full screen: of about 360,000 compounds, about 4,600 (1.3%) were called active. The sample as a whole holds a higher share of actives than the screen did. Unmarked numbers belong to inactive results.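 The calls were made as follows: active = percent inhibition above its own plate's cutoff, namely the mean of that plate's compound wells plus 3 SD; inactive = the rest.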

A word on the inhibition: it is the change of the read-out against control, counted positive when it falls.

Sequence of Muscarinic acetylcholine receptor M1 (Homo sapiens) (P11229 whole entry, looked up): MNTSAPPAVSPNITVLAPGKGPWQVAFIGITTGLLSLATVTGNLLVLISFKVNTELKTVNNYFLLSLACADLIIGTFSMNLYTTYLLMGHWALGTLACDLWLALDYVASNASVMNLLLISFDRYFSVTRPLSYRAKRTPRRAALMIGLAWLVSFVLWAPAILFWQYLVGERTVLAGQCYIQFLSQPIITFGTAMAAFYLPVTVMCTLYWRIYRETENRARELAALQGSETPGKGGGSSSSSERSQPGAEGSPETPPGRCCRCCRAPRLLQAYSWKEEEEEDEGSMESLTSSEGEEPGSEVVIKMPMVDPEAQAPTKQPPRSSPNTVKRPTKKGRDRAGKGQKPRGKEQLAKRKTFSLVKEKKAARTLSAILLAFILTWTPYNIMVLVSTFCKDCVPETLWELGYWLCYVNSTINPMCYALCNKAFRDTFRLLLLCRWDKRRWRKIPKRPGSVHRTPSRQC

This test concerns the target Muscarinic acetylcholine receptor M1 (Homo sapiens) (UniProt P11229). In words: human M1 muscarinic receptor antagonists, primary screen, CHO-K1 cells, Fluo-8 calcium fluorescence, 1536-well (AID 588852).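 Also: peak over basal fluorescence ratio during 140 s after agonist addition; 0% = ACh EC80 plus DMSO and 100% = DMSO alone without agonist.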 Conditions: CHO-K1 hM1, Fluo-8 calcium fluorescence, ACh EC80 antagonist; at 3 µM; stronger effect = higher value.
`CC(=O)N1CCCc2cc(S(=O)(=O)N3CCCC(C(=O)N4CCN(c5cccc(Cl)c5)CC4)C3)ccc21` (stereo unspecified): the inhibition is 57.1% (active).
`CC(Oc1cc2oc(=O)c3c(c2cc1Cl)CCCC3)C(=O)NCc1ccncc1` (stereo unspecified): the inhibition was 1.37%.
To `CN(Cc1cccnc1)C(=O)c1cc(COc2ccc3ncccc3c2)on1` belongs 50% (active).
To `Nn1c(SCC(=O)Nc2nccs2)nncc1=O` belongs 11.7%; to `COc1ccc(CCNC(=O)CCNS(=O)(=O)c2cc(Br)cnc2N)cc1OC`, -19.1%.
As for `CCOc1ccc(CN2CCN(Cc3ccc(C)o3)CC2CCO)cc1` (stereo unspecified), the figure is 0.92%.
On to `COc1cc(C2OC(c3cc(OC)c(OC)c(OC)c3)C(C)C2C)cc(OC)c1OC` (stereo unspecified), for which the inhibition is 0.63%.
Regarding `Cn1c(=O)n(C)c2cc(S(=O)(=O)Nc3ccc(F)cc3)ccc21`, the inhibition is 0.75%.
As for `Cc1ccccc1N(C(=O)CNC(=O)c1cccs1)C(C(=O)NC1CCCC1)c1ccncc1` (stereo unspecified), the figure is -4.08%.
Take `CN(C)CCOc1cccc(Br)c1`: the inhibition is 17.3%.
As for `CCc1nc2nc(C)c(NS(=O)(=O)c3ccc4c(c3)CCCC4)c(=O)n2[nH]1`, the figure is 12.2%; as for `CSCCC(NC(=O)c1ccccc1)C(=O)N1CCN(Cc2ccc(Cl)cc2)CC1` (stereo unspecified), 31.4% (active).
As for `O=C(NN1C(=O)C2C3C=CC(O3)C2C1=O)c1ccccc1` (stereo unspecified), the figure is -6.53%; as for `NC(c1ccccc1)c1csc(NC(=O)Nc2cccc(C(F)(F)F)c2)n1` (stereo unspecified), 6.11%.
As to `O=C(O)C(c1ccccc1)C1(O)CCCCC1` (stereo unspecified), the inhibition was -17.6%.
Regarding `COc1ccc(NC(=O)NC2CC3CCCC(C2)N3Cc2ccccc2)cc1` (stereo unspecified), the inhibition was 1.24%.
As to `CCOC(=O)C1CCN(Cc2ccc(-c3ccccc3)cc2)CC1`, the inhibition was 25.5%.
As to `O=C(Nc1ccc(S(=O)(=O)N2CCCCC2)cc1)C1CCN(C(=O)c2ccc(F)cc2)CC1`, the inhibition is 9.2%.
As for `CC(C)C1C(=O)N(Cc2cn(CCC3OCCO3)nn2)CCS(=O)(=O)N1Cc1ccc(-c2ccccc2C(F)(F)F)cc1` (stereo unspecified), the figure is -16.4%; as for `CC(C)C[C@H](NC(=O)[C@@H]1O[C@H]1C(=O)O)C(=O)NCCCCN=C(N)N`, -28.2%.
As for `COc1ccc(C(=O)NC(=S)NC2CCCCC2)cc1`, the figure is -6.7%; as for `Cc1cc(OCCCN2CCN(Cc3ccccc3)CC2)ccc1[N+](=O)[O-]`, 54.7% (active); as for `CC(=O)N1CCOc2ccc(S(=O)(=O)N3CCC(C(=O)Nc4ccccc4F)CC3)cc21`, -13.2%.
On to `Nc1ncnc2c1ncn2[C@@H]1O[C@H](C(=O)N2CCSC2)[C@@H](O)[C@H]1O`, for which the inhibition was -21.6%.
As for `O=C(CSc1nc2ccccc2o1)N1c2ccccc2Sc2ccc(Cl)cc21`, the figure is -3.61%; as for `Cc1ccc2cc(CCNC(=O)c3ccc4c(c3)OCO4)c(=O)[nH]c2c1`, -6.75%; as for `CSc1nc(C)nc(C2CC2)c1C#N`, -5.81%.
To `CCSC(C)CC1C/C(=N/O)c2c(C)noc2C1` (stereo unspecified) belongs 46.6% (active); to `CCOC(=O)[C@H]1[C@H]2COc3ccc(Br)cc3[C@@H]2N2C(=O)CN(C)C(=O)[C@@]12C`, -4.45%.
Take `Nc1ncnc2c1ncn2[C@@H]1O[C@H](C(=O)NS(=O)(=O)c2c(Cl)nc3sccn23)[C@@H](O)[C@H]1O`: the inhibition is -32.1%.
As to `COc1ccc(-c2cc(C(=O)N(C)Cc3ccccc3)c3ccccc3n2)cc1`, the inhibition was 41% (active).
`CCOC(=O)N1CCN(C(=O)c2nn(-c3ccc(C)cc3)c(=O)c3c2c2ccccc2n3C)CC1`: the inhibition was 3.41%.
As for `NCCCNC(=S)NCCCN(Cc1ccc(Cl)cc1)c1ccc(Br)cn1`, the figure is -0.49%.
Consider `CCC1=Nc2cc(C(=O)NCCCN3CCOCC3)ccc2Sc2ccc(Br)cc21`, for which the inhibition was 1.43%.
`COC(=O)C1=C(C)N(C)C(=O)NC1c1ccc([N+](=O)[O-])o1` (stereo unspecified): the inhibition was 0.09%.
For the compound `CCOC(=O)[C@H]1[C@H]2COc3cc(OC)ccc3[C@@H]2N2C(=O)CN(Cc3ccc(Cl)cc3)C(=O)[C@@]12C`, the inhibition is -8.3%.
On to `CCN(CC(=O)N1CCCC1)S(=O)(=O)c1ccc(F)cc1`, for which the inhibition was -13%.
To `Cc1ccc(NC(=O)C(C)c2cccc(C(=O)c3ccccc3)c2)cc1` (stereo unspecified) belongs 28.2% (active); to `CCOc1ccc(NC(=O)COc2ccc(S(=O)(=O)N3CCCC3)cc2)cc1`, 16%; to `Cc1nc(-c2ccc(F)cc2)c(CC(=O)Nc2cccc(S(=O)(=O)N3CCOCC3)c2)s1`, 0.85%.
`CN(C)C1=NC[C@H](Cc2ccccc2)N1CCc1ccc(F)cc1`: the inhibition is 9.98%.
To `CCc1ccccc1OCC(=O)Nc1ccc(C)c(S(=O)(=O)N2CCCCCC2)c1` belongs 6.49%.
As for `CCc1ccc(N2CC(C(=O)NC3=NCCS3)CC2=O)cc1` (stereo unspecified), the figure is -11.6%; as for `Cc1ccccc1CNC(=O)CCC(=O)N1Cc2ccccc2Oc2ncccc21`, -0.29%; as for `CCOc1ccc(CCNC(=O)COC(=O)C2CCN(c3ccc(C(F)(F)F)cn3)CC2)cc1OCC`, 38.9% (active).
As for `CN(C(=O)CN1C(=O)NC(C)(CCc2ccccc2)C1=O)c1ccccc1` (stereo unspecified), the figure is -11.9%; as for `FC(F)(F)Oc1ccccc1C(c1nnnn1C1CCCCC1)N1CCN(C/C=C/c2ccccc2)CC1` (stereo unspecified), -18.7%; as for `CCC(C)(C)c1ccc(Oc2ccc(NC(=O)COC(=O)C3=COCCO3)cc2)cc1`, 24.8% (active).
In the case of `CCCCCCCCCCOC(=O)Cn1c(COc2cccc(OC)c2)[n+](C)c2ccccc21`, the inhibition is 58.2% (active).
To `O=C(CN1CCCCCC1)N1c2ccccc2Sc2ccc(C(F)(F)F)cc21` belongs 102% (active); to `COc1ccccc1S(=O)(=O)NCc1ccc(C(=O)N(C)Cc2ccc(F)cc2)cc1`, -14.8%; to `COc1ccc(C(C#N)=C2C=CC(=NO)c3ccccc32)cc1`, 22%.
Regarding `c1ccc(Cc2cc[n+](Cc3ccccc3)cc2)cc1`, the inhibition is 37.1% (active).
To `Nc1nc2cc(Cl)ccc2n1N` belongs -2.44%; to `COC(=O)c1ccc(CN2CCC(CO)(Cc3ccc(OC)cc3)CC2)cc1`, 53.5% (active).
Regarding `Cc1cc2c(cc1C)N1C(=O)c3cc4ccccc4cc3NC(=O)C1C(=O)N2` (stereo unspecified), the inhibition is -27%.
To `CCc1cc2c(SCC(=O)Nc3ncc(Cl)c(C)c3Cl)ncnc2s1` belongs 3.21%; to `N/C(=N\OC(=O)Nc1ccccc1)c1ccno1`, -25%.
As for `Cc1cccc(-c2nc3ccc(C(=O)NCCN4CCN(C)CC4)cc3nc2-c2cccc(C)c2)c1`, the figure is 46.9% (active).
As for `CC(=O)NC(CC(=O)Nc1cccc(S(=O)(=O)N2CCCC2)c1)c1ccccc1` (stereo unspecified), the figure is 3.34%; as for `Cc1ccc2cc(C)c(N3CCC(C)CC3)nc2c1`, 1.39%.
